From the supplement of paper PMC11732987, “Enantioselective OTUD7B fragment discovery through chemoproteomics screening and high-throughput optimisation” (Communications Chemistry, 2025)

Legend:
Test in all cases: log2 ratio of Biotin-Ahx-Ub-VS probe labelling (fragment/DMSO); higher = less target engagement (more negative = stronger competition), active = hit call of the paper (q ≤ 0.05, log2 ratio ≤ -1)
Conditions in all cases: compound concentration: 200 uM; treatment time: 3 h
USP19 = target: T1, USP19 (UniProt O94966)
T1 sequence (whole entry): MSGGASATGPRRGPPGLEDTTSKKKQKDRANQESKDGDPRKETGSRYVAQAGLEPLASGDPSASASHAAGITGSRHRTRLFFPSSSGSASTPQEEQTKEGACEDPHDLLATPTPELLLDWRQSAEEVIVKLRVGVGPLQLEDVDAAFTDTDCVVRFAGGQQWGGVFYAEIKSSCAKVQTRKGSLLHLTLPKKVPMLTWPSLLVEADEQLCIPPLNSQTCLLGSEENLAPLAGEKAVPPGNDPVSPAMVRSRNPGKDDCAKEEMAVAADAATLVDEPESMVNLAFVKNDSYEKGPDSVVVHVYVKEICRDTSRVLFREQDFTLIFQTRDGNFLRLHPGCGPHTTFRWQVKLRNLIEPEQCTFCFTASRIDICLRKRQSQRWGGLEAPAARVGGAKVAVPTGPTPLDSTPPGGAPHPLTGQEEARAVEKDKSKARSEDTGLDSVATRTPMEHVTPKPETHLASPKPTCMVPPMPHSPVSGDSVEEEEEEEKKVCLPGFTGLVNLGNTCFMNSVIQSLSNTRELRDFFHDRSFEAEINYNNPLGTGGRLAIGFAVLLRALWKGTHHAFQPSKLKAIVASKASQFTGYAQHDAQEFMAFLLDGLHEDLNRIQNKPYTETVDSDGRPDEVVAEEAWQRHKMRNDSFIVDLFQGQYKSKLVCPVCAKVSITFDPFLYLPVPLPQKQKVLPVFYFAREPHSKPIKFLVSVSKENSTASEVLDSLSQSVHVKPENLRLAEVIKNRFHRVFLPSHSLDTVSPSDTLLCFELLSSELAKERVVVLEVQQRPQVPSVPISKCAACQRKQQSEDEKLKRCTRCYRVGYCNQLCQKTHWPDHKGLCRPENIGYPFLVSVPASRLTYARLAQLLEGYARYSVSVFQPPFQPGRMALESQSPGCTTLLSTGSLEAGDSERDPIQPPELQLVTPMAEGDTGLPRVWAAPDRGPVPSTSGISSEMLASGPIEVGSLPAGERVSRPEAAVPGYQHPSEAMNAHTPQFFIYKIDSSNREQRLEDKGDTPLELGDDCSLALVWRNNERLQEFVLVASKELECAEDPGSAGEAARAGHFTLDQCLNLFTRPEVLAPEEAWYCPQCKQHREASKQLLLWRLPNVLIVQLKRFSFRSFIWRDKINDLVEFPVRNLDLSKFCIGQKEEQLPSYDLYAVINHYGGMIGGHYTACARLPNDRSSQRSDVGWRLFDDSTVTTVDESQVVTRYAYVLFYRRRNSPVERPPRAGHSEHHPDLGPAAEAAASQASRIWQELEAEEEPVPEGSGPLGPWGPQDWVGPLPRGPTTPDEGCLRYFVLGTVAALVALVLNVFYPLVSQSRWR
Method in brief: (§1)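 Triplicate samples of HEK293T lysate, 495 µg each, received fragment at 200 µM or vehicle for 3 h, followed by Biotin-Ahx-Ub-VS (0.5 µM final) for 1 h. After NeutrAvidin enrichment of labelled DUBs and LysC/trypsin digestion, peptides were run by diaPASEF LC-MS/MS. The values are average log2 fragment/vehicle ratios from global-median-normalised Spectronaut label-free quantities, tested by unpaired t-test on proteins having ≥2 unique peptides.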

USP22 = target: T2, USP22 (UniProt Q9UPT9)
T2 sequence (whole entry): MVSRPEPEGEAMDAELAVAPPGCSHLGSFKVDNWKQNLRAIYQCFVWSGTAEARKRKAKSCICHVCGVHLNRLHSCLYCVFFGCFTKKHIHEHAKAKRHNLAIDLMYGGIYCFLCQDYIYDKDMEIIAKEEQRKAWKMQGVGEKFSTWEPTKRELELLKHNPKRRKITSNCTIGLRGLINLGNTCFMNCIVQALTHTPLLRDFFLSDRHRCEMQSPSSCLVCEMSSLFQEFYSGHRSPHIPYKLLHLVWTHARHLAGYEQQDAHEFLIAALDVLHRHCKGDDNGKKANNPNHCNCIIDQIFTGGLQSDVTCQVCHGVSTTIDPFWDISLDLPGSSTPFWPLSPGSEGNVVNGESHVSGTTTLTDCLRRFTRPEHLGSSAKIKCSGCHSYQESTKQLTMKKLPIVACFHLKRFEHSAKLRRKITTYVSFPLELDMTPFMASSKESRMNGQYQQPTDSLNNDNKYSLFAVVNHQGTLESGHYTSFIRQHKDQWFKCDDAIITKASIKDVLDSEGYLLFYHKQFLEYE
Method in brief: as §1

USP24 = USP24 (UniProt Q9UPU5)
Method in brief: as §1

USP25 = target: T3, USP25 (UniProt Q9UHP3)
T3 sequence (whole entry): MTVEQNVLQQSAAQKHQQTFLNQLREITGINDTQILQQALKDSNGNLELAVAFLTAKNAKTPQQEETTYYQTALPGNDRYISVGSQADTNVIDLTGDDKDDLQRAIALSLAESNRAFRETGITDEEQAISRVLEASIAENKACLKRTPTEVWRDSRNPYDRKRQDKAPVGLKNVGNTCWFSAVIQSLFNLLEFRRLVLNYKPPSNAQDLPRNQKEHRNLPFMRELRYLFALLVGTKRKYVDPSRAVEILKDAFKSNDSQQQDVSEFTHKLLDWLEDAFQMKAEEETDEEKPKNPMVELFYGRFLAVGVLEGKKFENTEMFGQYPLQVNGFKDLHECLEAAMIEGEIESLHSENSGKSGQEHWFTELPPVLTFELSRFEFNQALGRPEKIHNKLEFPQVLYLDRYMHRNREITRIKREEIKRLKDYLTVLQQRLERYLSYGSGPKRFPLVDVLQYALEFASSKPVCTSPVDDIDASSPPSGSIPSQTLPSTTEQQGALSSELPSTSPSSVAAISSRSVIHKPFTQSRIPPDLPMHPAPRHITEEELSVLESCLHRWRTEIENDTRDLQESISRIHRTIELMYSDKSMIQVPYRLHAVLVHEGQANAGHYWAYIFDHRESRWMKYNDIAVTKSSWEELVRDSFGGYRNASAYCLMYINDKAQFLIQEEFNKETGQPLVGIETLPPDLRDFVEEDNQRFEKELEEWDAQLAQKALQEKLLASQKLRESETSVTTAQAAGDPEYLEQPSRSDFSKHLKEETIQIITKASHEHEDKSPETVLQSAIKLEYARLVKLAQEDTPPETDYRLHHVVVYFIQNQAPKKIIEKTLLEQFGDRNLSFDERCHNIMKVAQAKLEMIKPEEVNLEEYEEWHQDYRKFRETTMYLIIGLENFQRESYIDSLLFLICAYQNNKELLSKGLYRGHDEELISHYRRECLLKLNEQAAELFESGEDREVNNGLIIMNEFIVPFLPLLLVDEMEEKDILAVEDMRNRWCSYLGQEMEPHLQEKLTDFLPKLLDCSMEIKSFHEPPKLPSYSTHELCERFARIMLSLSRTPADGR
Method in brief: as §1

USP28 = target: T4, USP28 (UniProt Q96RU2)
T4 sequence (whole entry): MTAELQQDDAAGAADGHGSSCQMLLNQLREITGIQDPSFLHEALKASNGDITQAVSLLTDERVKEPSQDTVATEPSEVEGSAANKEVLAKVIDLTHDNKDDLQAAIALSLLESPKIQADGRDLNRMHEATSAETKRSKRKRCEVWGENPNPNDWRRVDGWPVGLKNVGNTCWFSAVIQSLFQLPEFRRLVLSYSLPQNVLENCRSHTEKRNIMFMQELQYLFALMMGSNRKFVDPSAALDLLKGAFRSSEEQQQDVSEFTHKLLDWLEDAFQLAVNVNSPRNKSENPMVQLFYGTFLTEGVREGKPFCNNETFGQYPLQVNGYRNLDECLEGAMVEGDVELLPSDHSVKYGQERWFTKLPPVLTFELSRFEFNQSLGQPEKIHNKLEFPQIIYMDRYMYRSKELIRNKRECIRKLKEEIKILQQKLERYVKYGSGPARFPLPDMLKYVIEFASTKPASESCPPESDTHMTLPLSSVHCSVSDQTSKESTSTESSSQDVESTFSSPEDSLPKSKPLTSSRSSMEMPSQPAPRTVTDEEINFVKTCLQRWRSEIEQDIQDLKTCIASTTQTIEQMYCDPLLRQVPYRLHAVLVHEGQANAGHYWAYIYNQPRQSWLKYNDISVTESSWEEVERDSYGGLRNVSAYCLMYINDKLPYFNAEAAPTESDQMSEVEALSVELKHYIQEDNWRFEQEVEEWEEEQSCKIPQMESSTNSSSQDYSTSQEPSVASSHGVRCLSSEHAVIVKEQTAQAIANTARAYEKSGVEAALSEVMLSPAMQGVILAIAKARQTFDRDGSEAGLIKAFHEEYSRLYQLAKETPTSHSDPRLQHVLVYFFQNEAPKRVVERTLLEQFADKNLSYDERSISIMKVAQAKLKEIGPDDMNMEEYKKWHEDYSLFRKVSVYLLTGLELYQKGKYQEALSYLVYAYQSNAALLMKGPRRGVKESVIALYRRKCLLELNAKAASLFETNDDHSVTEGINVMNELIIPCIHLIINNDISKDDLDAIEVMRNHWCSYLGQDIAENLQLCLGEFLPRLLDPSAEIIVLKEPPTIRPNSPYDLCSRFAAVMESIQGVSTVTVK
Method in brief: as §1

Measured: log2 ratio of Biotin-Ahx-Ub-VS probe labelling

Sequence of USP24 (Q9UPU5 whole entry): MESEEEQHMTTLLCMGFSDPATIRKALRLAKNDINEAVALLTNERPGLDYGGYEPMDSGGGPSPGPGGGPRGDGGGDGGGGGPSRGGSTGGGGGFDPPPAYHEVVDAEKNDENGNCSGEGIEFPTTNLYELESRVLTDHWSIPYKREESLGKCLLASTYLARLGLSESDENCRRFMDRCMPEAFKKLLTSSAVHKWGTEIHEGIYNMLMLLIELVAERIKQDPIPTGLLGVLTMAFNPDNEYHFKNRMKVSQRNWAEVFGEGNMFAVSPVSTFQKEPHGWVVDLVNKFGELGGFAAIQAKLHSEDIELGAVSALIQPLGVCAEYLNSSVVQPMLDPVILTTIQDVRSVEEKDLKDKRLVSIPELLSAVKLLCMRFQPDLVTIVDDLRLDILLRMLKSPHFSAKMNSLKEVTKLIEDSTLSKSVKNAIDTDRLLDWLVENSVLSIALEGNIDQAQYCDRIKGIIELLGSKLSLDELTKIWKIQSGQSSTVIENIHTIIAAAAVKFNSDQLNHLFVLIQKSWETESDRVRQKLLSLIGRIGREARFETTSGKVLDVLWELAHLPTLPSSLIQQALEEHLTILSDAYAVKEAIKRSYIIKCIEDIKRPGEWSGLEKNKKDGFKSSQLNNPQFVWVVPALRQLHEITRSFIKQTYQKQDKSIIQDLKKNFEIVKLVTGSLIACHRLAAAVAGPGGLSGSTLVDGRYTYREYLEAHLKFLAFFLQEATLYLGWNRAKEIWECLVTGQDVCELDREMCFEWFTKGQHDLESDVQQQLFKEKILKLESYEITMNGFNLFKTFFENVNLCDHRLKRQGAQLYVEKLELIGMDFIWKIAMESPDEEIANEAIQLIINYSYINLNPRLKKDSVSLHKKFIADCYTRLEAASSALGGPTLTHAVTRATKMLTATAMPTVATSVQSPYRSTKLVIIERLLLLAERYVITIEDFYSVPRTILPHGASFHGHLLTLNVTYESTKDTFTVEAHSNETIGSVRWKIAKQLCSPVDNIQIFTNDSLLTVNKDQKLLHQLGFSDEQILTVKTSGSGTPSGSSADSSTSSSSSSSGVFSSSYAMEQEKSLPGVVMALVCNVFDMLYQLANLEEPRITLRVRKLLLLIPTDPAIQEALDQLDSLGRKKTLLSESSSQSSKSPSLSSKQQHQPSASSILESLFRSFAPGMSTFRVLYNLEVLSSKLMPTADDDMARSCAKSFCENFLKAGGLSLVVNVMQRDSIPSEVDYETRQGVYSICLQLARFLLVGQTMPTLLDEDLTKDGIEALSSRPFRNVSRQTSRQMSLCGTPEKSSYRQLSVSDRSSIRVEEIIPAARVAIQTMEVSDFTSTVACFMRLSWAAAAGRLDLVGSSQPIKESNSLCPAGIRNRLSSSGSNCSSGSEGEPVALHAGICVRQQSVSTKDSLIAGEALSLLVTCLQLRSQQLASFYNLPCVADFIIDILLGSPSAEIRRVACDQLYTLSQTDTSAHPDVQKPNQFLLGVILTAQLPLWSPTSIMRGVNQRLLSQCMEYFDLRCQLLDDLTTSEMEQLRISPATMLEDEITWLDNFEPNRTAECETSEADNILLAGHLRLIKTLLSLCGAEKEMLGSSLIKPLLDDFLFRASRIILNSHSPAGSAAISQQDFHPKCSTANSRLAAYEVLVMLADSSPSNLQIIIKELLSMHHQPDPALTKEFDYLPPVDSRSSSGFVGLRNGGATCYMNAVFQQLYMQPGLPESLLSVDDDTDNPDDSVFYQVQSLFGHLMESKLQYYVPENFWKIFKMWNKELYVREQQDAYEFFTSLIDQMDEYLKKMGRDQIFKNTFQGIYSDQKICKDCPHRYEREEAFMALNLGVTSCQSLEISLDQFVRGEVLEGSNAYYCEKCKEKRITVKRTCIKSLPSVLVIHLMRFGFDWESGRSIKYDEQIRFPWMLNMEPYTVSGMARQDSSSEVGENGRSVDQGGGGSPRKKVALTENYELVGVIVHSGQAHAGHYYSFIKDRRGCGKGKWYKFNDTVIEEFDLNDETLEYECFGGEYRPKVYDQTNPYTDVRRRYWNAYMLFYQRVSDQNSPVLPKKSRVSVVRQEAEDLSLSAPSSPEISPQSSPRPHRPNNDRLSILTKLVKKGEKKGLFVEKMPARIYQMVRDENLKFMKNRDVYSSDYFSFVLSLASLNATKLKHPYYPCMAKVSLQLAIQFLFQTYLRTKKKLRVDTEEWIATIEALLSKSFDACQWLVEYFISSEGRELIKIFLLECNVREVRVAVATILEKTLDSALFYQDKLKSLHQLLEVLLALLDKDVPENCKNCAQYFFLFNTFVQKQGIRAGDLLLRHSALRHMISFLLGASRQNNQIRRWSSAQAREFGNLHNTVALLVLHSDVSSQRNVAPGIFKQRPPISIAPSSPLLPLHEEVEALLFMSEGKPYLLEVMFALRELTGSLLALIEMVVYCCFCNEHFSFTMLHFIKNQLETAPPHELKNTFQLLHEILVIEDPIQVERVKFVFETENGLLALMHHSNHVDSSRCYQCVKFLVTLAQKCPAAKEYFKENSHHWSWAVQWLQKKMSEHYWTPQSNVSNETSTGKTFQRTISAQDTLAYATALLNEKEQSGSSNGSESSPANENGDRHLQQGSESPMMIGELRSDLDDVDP

Cl.O=C(CCl)N1CCn2cncc2C1
inactive: USP19 -0.443 | USP22 -0.0616 | USP24 -0.129 | USP25 -0.134 | USP28 -0.354
